This passage reports log2 fold change results from the supplement of paper PMC10849652.

The full data set covers some 8,800 targets. This sample favours those with a hit. About 0.5% of all pairs of compound and target were hits. Values without a mark were called inactive.

UniProt P35573, sequence (P35573 whole entry, looked up): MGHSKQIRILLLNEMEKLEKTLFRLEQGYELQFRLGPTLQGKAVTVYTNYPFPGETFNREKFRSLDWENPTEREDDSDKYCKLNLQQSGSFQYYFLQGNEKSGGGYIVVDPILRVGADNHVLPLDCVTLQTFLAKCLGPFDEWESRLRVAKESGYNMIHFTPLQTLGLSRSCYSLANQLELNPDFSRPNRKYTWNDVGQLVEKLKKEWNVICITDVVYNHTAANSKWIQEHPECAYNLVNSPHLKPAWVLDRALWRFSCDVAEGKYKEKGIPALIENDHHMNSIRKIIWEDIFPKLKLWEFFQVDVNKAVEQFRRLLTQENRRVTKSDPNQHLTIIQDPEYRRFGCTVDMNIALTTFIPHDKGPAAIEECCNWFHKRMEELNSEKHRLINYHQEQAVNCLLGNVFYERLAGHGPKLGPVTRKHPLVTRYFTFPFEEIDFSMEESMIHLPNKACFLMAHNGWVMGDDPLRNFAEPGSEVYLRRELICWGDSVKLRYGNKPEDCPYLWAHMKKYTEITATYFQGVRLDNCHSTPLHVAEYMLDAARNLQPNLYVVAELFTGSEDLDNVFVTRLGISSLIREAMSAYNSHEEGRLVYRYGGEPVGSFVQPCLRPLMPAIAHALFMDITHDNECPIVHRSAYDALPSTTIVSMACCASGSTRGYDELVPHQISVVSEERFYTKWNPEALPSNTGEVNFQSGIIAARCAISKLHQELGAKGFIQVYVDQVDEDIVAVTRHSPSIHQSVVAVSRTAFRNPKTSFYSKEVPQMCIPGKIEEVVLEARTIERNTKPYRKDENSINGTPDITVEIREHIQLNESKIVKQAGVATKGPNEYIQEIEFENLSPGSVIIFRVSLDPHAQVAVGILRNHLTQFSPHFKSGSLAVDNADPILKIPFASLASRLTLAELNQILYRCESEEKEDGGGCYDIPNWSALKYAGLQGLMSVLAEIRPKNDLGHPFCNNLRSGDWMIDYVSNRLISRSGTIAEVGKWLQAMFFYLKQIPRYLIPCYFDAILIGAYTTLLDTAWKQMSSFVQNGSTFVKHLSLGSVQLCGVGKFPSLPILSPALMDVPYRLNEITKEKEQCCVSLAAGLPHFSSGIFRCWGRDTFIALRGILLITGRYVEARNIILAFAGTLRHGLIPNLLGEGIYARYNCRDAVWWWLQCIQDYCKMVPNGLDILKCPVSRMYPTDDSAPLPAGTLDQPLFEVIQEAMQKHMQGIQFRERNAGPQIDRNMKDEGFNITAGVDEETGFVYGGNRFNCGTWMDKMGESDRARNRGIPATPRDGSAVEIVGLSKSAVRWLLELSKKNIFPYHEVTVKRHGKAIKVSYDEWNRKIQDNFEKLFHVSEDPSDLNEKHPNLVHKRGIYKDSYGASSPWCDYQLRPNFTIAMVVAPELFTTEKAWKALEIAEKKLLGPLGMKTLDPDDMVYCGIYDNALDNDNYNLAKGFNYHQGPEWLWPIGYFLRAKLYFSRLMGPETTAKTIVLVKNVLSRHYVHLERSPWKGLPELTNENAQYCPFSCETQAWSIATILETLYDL
UniProt P42684, sequence (P42684 whole entry, looked up): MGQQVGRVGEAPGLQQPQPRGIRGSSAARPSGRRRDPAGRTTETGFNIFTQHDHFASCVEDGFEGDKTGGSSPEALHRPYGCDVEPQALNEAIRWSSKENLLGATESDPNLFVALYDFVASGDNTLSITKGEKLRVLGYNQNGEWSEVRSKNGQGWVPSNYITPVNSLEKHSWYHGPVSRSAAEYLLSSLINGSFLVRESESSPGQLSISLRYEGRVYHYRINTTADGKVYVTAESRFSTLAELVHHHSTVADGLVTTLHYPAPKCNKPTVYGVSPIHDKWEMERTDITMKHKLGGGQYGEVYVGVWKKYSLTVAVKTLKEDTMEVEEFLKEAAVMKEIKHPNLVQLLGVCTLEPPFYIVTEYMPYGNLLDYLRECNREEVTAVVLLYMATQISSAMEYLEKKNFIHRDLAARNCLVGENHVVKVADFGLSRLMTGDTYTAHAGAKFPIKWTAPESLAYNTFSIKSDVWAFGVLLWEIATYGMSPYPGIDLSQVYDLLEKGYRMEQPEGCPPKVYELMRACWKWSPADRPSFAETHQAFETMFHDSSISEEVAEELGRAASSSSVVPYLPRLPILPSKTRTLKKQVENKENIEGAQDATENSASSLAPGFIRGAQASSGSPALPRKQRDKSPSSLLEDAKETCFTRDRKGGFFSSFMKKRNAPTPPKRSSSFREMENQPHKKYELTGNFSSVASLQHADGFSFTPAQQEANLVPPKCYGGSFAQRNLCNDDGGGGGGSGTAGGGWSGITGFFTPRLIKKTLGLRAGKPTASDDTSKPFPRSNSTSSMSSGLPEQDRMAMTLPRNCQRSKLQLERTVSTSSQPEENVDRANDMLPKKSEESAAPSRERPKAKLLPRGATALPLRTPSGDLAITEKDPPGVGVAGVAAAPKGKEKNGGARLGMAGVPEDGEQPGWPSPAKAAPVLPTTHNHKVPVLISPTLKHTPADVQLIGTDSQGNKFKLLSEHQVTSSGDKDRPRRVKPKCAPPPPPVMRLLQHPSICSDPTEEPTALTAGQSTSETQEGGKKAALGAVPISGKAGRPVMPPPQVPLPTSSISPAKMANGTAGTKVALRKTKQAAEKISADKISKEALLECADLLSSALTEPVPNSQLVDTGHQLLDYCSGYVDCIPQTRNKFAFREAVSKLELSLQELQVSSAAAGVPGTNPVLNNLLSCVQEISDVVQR
UniProt Q9NWX5, sequence (Q9NWX5 whole entry, looked up): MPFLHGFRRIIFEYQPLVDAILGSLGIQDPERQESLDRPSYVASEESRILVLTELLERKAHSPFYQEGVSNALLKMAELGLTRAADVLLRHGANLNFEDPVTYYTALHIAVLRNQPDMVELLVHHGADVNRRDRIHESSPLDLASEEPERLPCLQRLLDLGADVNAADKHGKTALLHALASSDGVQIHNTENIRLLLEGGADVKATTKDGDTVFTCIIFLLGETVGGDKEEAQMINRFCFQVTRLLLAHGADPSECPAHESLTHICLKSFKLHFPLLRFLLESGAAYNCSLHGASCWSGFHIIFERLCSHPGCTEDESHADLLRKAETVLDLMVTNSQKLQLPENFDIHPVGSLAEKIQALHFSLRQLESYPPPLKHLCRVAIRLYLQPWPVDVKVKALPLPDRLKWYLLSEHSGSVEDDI
UniProt P17707, sequence (P17707 whole entry, looked up): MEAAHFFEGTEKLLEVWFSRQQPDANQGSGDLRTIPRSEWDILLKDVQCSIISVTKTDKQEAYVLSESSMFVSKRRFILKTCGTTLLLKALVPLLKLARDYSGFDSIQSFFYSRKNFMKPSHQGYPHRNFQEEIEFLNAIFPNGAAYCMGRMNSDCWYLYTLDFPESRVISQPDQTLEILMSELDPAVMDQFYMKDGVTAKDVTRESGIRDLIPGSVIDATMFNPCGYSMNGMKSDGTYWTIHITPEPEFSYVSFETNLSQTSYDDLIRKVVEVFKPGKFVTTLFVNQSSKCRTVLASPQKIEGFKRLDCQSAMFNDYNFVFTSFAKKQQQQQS
UniProt Q5JTZ9, sequence (Q5JTZ9 whole entry, looked up): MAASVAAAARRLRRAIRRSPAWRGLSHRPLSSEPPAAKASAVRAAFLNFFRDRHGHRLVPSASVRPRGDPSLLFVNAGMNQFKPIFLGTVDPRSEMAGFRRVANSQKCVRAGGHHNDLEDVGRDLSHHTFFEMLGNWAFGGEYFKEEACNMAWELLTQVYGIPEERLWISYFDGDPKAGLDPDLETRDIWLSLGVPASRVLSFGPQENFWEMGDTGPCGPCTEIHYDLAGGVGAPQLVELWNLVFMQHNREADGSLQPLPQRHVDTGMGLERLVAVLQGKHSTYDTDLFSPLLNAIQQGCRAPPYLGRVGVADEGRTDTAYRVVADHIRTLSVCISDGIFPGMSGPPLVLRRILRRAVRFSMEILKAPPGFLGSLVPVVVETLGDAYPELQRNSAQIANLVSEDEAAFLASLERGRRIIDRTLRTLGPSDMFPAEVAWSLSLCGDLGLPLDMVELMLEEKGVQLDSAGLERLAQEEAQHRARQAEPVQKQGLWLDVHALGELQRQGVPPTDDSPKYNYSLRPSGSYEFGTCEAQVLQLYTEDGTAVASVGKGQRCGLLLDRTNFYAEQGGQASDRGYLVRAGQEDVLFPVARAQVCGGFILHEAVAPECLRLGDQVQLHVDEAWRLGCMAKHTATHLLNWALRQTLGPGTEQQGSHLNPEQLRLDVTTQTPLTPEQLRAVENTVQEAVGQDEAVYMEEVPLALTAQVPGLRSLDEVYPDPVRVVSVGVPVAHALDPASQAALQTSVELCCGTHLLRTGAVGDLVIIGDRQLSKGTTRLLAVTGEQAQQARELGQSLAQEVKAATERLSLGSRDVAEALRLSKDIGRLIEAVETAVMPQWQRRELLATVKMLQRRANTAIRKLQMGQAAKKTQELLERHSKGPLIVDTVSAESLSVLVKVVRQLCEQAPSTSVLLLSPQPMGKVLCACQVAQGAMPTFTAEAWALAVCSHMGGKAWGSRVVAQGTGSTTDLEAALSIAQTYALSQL
UniProt P27144, sequence (P27144 whole entry, looked up): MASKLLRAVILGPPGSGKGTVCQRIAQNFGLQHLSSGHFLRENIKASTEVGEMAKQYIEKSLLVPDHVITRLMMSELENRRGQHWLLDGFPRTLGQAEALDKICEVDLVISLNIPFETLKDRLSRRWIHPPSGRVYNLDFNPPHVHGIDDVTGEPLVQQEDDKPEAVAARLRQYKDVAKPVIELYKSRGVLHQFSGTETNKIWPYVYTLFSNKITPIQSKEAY
UniProt Q9BR61, sequence (Q9BR61 whole entry, looked up): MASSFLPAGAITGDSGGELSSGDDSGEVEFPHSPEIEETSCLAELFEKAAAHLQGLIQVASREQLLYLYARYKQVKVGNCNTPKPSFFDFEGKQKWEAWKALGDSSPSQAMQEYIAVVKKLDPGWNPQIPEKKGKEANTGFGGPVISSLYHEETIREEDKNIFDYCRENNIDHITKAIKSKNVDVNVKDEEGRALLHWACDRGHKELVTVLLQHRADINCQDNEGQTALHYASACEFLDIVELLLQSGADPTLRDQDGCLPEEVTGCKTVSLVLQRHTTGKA

Compound in the first assay: COC(=O)N[C@@H](C)CNc1nccc(-c2cn(C(C)C)nc2-c2cc(Cl)cc(NS(C)(=O)=O)c2F)n1 [encorafenib]
Briefly: log2 fold change, soluble protein after heating vs DMSO (PISA); higher = thermal stabilisation; K562 lysate, 10 uM; active = over 0.2 and 3.5 SD of the protein, either way, in both replicates (recomputed). The gist of the method: (§1)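 Thermal stability, expressed as log-two fold change relative to solvent controls, is given from duplicates. Crude K562 extract in PBS pH 7.4 with 1 mM MgCl2, at 1 mg/mL protein, was treated with 10 μM compound for 30 min and heated in aliquots for 3 min across 48°C-58°C. After pooling, adjustment to 0.5% NP-40 at 4°C and centrifugation at 21,000xg for 90 min, supernatant protein was measured by TMTpro 16plex LC-MS/MS with channel sums equalised.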
As for ABCF3 (UniProt Q9NUQ8), the log2 fold change is -0.031.

AP3D1 isoform 5 (UniProt O14617): the log2 fold change was 0.026.

As to APAF1 (UniProt O14727), the log2 fold change was -0.017.

As to AGL (UniProt P35573), the log2 fold change is 0.008.

Consider ANKRD27 (UniProt Q96NW4), for which the log2 fold change is -0.007.

As for AKR1B1 (UniProt P15121), the log2 fold change was 0.019.

Take AFF1 isoform 2 (UniProt P51825): the log2 fold change was -0.001.

On to ANXA1 (UniProt P04083), for which the log2 fold change was -0.021.

AARS2 (UniProt Q5JTZ9): the log2 fold change is 0.006.

Consider AKAP8L (UniProt Q9ULX6), for which the log2 fold change is 0.059.

As for AHCYL1 (UniProt O43865), the log2 fold change is 0.01.

In the case of ADRM1 (UniProt Q16186), the log2 fold change is -0.033.

As for ALDH6A1 (UniProt Q02252), the log2 fold change is -0.015.

As to ACACA isoform 4 (UniProt Q13085), the log2 fold change was 0.032.

For ASCC2 (UniProt Q9H1I8), the log2 fold change is 0.007.

ACBD6 (UniProt Q9BR61): the log2 fold change is -0.003.

Regarding ALG13 (UniProt Q9NP73), the log2 fold change was 0.059.

As for AMD1 (UniProt P17707), the log2 fold change was -0.08.

Take AK4 (UniProt P27144): the log2 fold change is 0.006.

For AIFM2 (UniProt Q9BRQ8), the log2 fold change is 0.024.

In the case of ASB6 (UniProt Q9NWX5), the log2 fold change was -0.1.

With ABCF2 isoform 2 (UniProt Q9UG63), the log2 fold change is -0.005.

Consider ARGLU1 (UniProt Q9NWB6), for which the log2 fold change was 0.012.

Take ABL2 (UniProt P42684): the log2 fold change is 0.092.

As to AKT1 (UniProt P31749), the log2 fold change was 0.084.

Consider AFF4 (UniProt Q9UHB7), for which the log2 fold change was 0.011.

As for ARL1 (UniProt P40616), the log2 fold change is 0.111.

With AKAP8 (UniProt O43823), the log2 fold change is 0.072.

On to ACLY (UniProt P53396), for which the log2 fold change was -0.043.

Turning to ACACB (UniProt O00763), the log2 fold change is 0.127.

In the case of ARL15 (UniProt Q9NXU5), the log2 fold change is 0.037.

Regarding ACAA1 (UniProt P09110), the log2 fold change is -0.021.

Turning to ACADM isoform 2 (UniProt P11310), the log2 fold change is -0.032.

As to ALDH18A1 (UniProt P54886), the log2 fold change was -0.009.

With AGPS (UniProt O00116), the log2 fold change is -0.005.

Compound in the next assay: COC(=O)[C@H](CCSC)NC(=O)C1=C(C=C(C=C1)NC[C@H](CS)N)C2=CC=CC=C2
The assay is described as above. The essentials:
as §1
For the target ABCF3 (UniProt Q9NUQ8), the log2 fold change is 0.11.

Turning to AP3D1 isoform 5 (UniProt O14617), the log2 fold change is -0.028.

Take APAF1 (UniProt O14727): the log2 fold change was 0.129.

For AGL (UniProt P35573), the log2 fold change was 0.178.

Take ANKRD27 (UniProt Q96NW4): the log2 fold change was 0.103.

With AKR1B1 (UniProt P15121), the log2 fold change is 0.009.

As for AFF1 isoform 2 (UniProt P51825), the log2 fold change was -0.033.

Turning to ANXA1 (UniProt P04083), the log2 fold change is 0.028.

Consider AARS2 (UniProt Q5JTZ9), for which the log2 fold change is 0.106.

Turning to AKAP8L (UniProt Q9ULX6), the log2 fold change was -0.032.

As for AHCYL1 (UniProt O43865), the log2 fold change was 0.009.

In the case of ADRM1 (UniProt Q16186), the log2 fold change was 0.118.

For ALDH6A1 (UniProt Q02252), the log2 fold change is 0.103.

In the case of ACACA isoform 4 (UniProt Q13085), the log2 fold change is -0.16.

With ASCC2 (UniProt Q9H1I8), the log2 fold change was 0.037.

Turning to ACBD6 (UniProt Q9BR61), the log2 fold change is 0.051.

As to ALG13 (UniProt Q9NP73), the log2 fold change was -0.082.

As for AMD1 (UniProt P17707), the log2 fold change is -0.107.

With AK4 (UniProt P27144), the log2 fold change was -0.07.

For AIFM2 (UniProt Q9BRQ8), the log2 fold change is 0.107.

As to ASB6 (UniProt Q9NWX5), the log2 fold change was 0.174.

ABCF2 isoform 2 (UniProt Q9UG63): the log2 fold change is 0.08.

ARGLU1 (UniProt Q9NWB6): the log2 fold change was -0.039.

ABL2 (UniProt P42684): the log2 fold change is -0.068.

As for AKT1 (UniProt P31749), the log2 fold change is 0.093.

As to AFF4 (UniProt Q9UHB7), the log2 fold change is -0.027.

Take ARL1 (UniProt P40616): the log2 fold change is -0.293 (active).

For AKAP8 (UniProt O43823), the log2 fold change is -0.098.

For the target ACLY (UniProt P53396), the log2 fold change was 0.133.

As for ACACB (UniProt O00763), the log2 fold change was -0.156.

ARL15 (UniProt Q9NXU5): the log2 fold change was -0.211.

For the target ACAA1 (UniProt P09110), the log2 fold change was 0.012.

As to ACADM isoform 2 (UniProt P11310), the log2 fold change is 0.13.

For ALDH18A1 (UniProt P54886), the log2 fold change is 0.062.

Consider AGPS (UniProt O00116), for which the log2 fold change is -0.125.
